From PubChem BioAssay (NCI)
About 79,000 compounds went through this panel and 15% of them were active in at least one assay; those are over-represented in the sample as a whole. The source made the active and inactive calls. Cut-off read from the data, not from the text of the source: active = growth inhibition above about 70%; inactive = the rest.

Tests used:
[1] = NCI Yeast Anticancer Drug Screen. Data for the rad50 strain (AID 155);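 note: 0% = growth of vehicle-only cultures of the same strain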; conditions: S. cerevisiae rad50 strain growth inhibition; at 50.0 µM; stronger effect = higher value
Procedure, shortened: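 Compounds were tested on a yeast strain with an engineered DNA damage repair alteration; the reported value is growth inhibition normalised to vehicle treatment.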

[2] = NCI Yeast Anticancer Drug Screen. Data for the mec2-1 strain (AID 157); conditions: S. cerevisiae mec2-1 strain, at 50.0 µM, stronger effect = higher value
Procedure, shortened: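 Test agents were screened against the mec2-1 yeast strain, with defined DNA repair or cell cycle alteration. Growth was scored as inhibition against vehicle-only controls.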

[3] = NCI Yeast Anticancer Drug Screen. Data for the sgs1 mgt1 strain (AID 161);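 note: 0% = growth of cultures given vehicle only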; conditions: S. cerevisiae sgs1 mgt1 strain, at 50.0 µM, stronger effect = higher value
Procedure, shortened: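 Inhibition of yeast growth, normalised to vehicle-treated controls, is reported for a strain bearing genetic alterations in DNA damage repair.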

[4] = NCI Yeast Anticancer Drug Screen. Data for the cln2 rad14 strain (AID 165);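 note: 0% = growth equal to vehicle treated cultures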; conditions: S. cerevisiae cln2 rad14 strain, at 50.0 µM, stronger effect = higher value
Procedure, shortened: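 Growth of compound-exposed yeast (cln2 rad14 genotype) measured and expressed as inhibition relative to vehicle.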

[5] = NCI Yeast Anticancer Drug Screen. Data for the bub3 strain (AID 167); conditions: S. cerevisiae bub3 mutant strain, at 50.0 µM, stronger effect = higher value
Procedure, shortened: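 Growth of a checkpoint-deficient yeast mutant is measured after compound exposure. Values represent inhibition relative to vehicle.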

[6] = NCI Yeast Anticancer Drug Screen. Data for the mlh1 rad18 strain (AID 175); conditions: S. cerevisiae mlh1 rad18 strain growth inhibition; at 50.0 µM; stronger effect = higher value
Procedure, shortened: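 In this whole-cell yeast screen, a strain with altered DNA damage repair is challenged with compound, and its growth is measured against matched vehicle-treated controls.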

Measured: growth inhibition

CCCCCCCCCCCCCCCCOP(=O)(O)OP(=O)(O)OCC1OC(n2ccc(N)nc2=O)CC1O (centres undefined)
inactive: [1] -10.2% | [2] -3.9% | [3] 8.7% | [4] -17.8% | [5] 20.6% | [6] 12.7%

Nc1cc2c3c(cccc3c1)NC2=O
inactive: [1] 47.5% | [2] 14.4% | [3] 17.9% | [4] 11% | [5] -1.5% | [6] -12.9%

O=COCCCCCc1ccccc1
inactive: [1] -10.6% | [2] -5.05% | [3] -2.55% | [4] 8.6% | [5] -6.45% | [6] -11%

NC(=O)C1CCCC1
inactive: [1] -3.3% | [2] 2.1% | [3] -5.25% | [4] 14.1% | [5] 23.4% | [6] -5.05%

CC(=O)ON(C(=O)c1ccccc1)c1ccccc1
inactive: [1] -1.7% | [2] 0.95% | [3] 4.3% | [4] -5.15% | [5] 7.05% | [6] 12.1%

ClCCCOC1CCCCO1 (centres undefined)
inactive: [1] -20.1% | [2] -40.5% | [3] -21.1% | [4] 26.9% | [5] -7.6% | [6] 1.4%

N#CCCN(N)S(=O)(=O)c1ccccc1
inactive: [1] 3.7% | [2] 7.65% | [3] 0% | [4] -34.7% | [5] 2.85% | [6] -0.2%

COC1OC(CN)C(O)C(O)C1O (centres undefined)
inactive: [1] 0.15% | [2] 12.1% | [3] 2.35% | [4] 28.2% | [5] 5.7% | [6] 43.2%

CCOC1OC(C(O)CO)C(O)C1O (centres undefined)
inactive: [1] -16.9% | [2] -18.8% | [3] 5.25% | [4] -39.9% | [5] -18% | [6] -17%

c1ccc(CN2CCC3(N4CCOCC4)C(C2)N=NN3c2ccccc2)cc1 (centres undefined)
inactive: [1] -27.9% | [2] -9.6% | [3] 0.65% | [4] -1.05% | [5] -11.7% | [6] -14.2%

N#CC(NNC(=O)c1ccccc1O)c1ccccc1 (centres undefined)
inactive: [1] 16.1% | [2] 0.5% | [3] 9.85% | [4] -8.7% | [5] 35.9% | [6] 3.75%

CCOC(=O)CN=c1nc(SC)sc2c(C(=O)OCC)nc(Sc3ccccc3)n12
inactive: [1] 1.25% | [2] -7.25% | [3] 1.55% | [4] 13.6% | [5] -11.4% | [6] 8.65%

CC(=O)OC1C(=O)OCC23CCC(C)=CC2OC2CC(OC(=O)/C=C/C=C/C(=O)OCCC1C)C3(C)C21CO1 (centres undefined)
inactive: [1] -35.5% | [2] -4.45% | [3] -31.3% | [4] -4.4% | [5] -22.6% | [6] -19.6%

COc1ccc(C(=O)c2ccccc2C)cc1OC
inactive: [1] 1.65% | [2] 0.1% | [3] -1.15% | [4] 28.1% | [5] 36.5% | [6] 0.15%

CCN(CC)C(=S)N1CCCCC1
inactive: [1] 10.2% | [2] -14.6% | [3] -14.2% | [4] -65.4% | [5] -15.9% | [6] -7.25%

O=C(O)CCC(=O)NC(c1ccccc1)(c1ccccc1)c1ccccc1
inactive: [1] -17.4% | [2] -9.45% | [3] -0.15% | [4] -37.1% | [5] 3.2% | [6] 3.1%

COc1ccc(C(CN)c2ccc(N)cc2)cc1 (centres undefined)
inactive: [1] 8.8% | [2] 10.7% | [3] 1.6% | [4] 2.9% | [5] -13.4% | [6] -5.05%

CC(NC(=O)N=Nc1ccccc1)C(=O)O (centres undefined)
inactive: [1] -3.05% | [2] -8.95% | [3] -9.6% | [4] -39% | [5] -11.1% | [6] 6.2%

O=c1cc(CC2(O)CCCCC2)c2ccccc2[nH]1
inactive: [1] -3.95% | [2] 0.3% | [3] -2.5% | [4] -58% | [5] -48.8% | [6] 9.8%

O=C(Nc1ccccc1)c1nccc2ccccc12
inactive: [1] 1.45% | [2] 13% | [3] -6.45% | [4] -17.1% | [5] 9.4% | [6] -3.95%

CCOC(=O)/C(C#N)=C\C1(C)CCC(C)=CO1 (centres undefined)
inactive: [1] -1.8% | [2] -8.65% | [3] -7.9% | [4] -31.6% | [5] -4.85% | [6] -3.25%

CC(NC(=O)NC(C)(C)C)NC(=O)C(N)CC(=O)O (centres undefined)
inactive: [1] -51.8% | [2] -20.1% | [3] -25.4% | [4] 19.4% | [5] 12.7% | [6] -20.4%

O=c1c2cc([N+](=O)[O-])ccc2sc2ccsc12
inactive: [1] 1.6% | [2] 2.55% | [3] -4.95% | [4] -2.85% | [5] -10.6% | [6] 11.9%

Cc1c(Cl)cccc1NC(=O)C(=O)C1C(=O)CC(C)(C)CC1=O
inactive: [1] 10.6% | [2] 6.8% | [3] -1.2% | [4] 7.85% | [5] 15.2% | [6] 18.8%

O=C(c1ccccc1)c1ccc(C(=O)c2ccccc2)cc1
inactive: [1] -0.35% | [2] -1.85% | [3] -19.2% | [4] -6.15% | [5] -9.35% | [6] -19.3%

C[N+](C)(C)C12CCCC1S(=O)(=O)C2 (centres undefined)
inactive: [1] 4.95% | [2] 4.25% | [3] 9.3% | [4] -7.5% | [5] -7.45% | [6] 16.6%

O=C(/C=C/c1ccccc1Cl)c1ccc(Cl)c(Cl)c1
inactive: [1] 28.7% | [2] 0.2% | [3] 2.1% | [4] 12% | [5] 15.4% | [6] 29.4%

CCCCCC(=O)Nc1cc(N)cc(C(=O)O)c1
inactive: [1] 4.25% | [2] 9.25% | [3] 9.5% | [4] -9.6% | [5] 0.1% | [6] -14.3%

CC(NC(=O)C(OC(=O)C(C)NC(=O)OC(C)(C)C)C(C)C)C(=O)OC(C(=O)O)C(C)C (centres undefined)
inactive: [1] -24.2% | [2] 10.3% | [3] -5.75% | [4] -1.1% | [5] 2.1% | [6] -7.15%

CC(=N\[O-])/C(C)=N/O.CC(=N\[O-])/C(C)=N/O.CCCc1ccncc1.[Cl-].[Cl-].[Rh+3]
inactive: [1] -9.2% | [2] -34% | [3] -29.4% | [4] 13.7% | [5] -44.6% | [6] 3.9%

O=C(Nc1ccc(Cl)cc1)Nc1nnc2nc(CC(=O)c3ccc4ccccc4c3)c(=O)[nH]n12
inactive: [1] 12.9% | [2] 9.45% | [3] 2.2% | [4] -16.3% | [5] 21.8% | [6] 1.3%

Cc1cc(C)c(-c2cc(C(O)C3OC4OC(C)(C)OC4C3O)on2)c(C)c1 (centres undefined)
inactive: [1] 15.3% | [2] -0.9% | [3] -1.3% | [4] 9.25% | [5] 0.8% | [6] 0.3%

CN(C)Cc1cc(C(=O)/C=C/c2ccc(Cl)cc2Cl)cc(CN(C)C)c1O
inactive: [1] 6.4% | [2] -12.8% | [3] 8.55% | [4] -51.4% | [5] 8.85% | [6] 13.8%

NCCC1([N+](=O)[O-])CCNCC1
inactive: [1] 1.9% | [2] -7.2% | [3] -6.15% | [4] -14.7% | [5] -5.3% | [6] 14.6%

CCCCCCCCCCCCCCCCOc1ccc(S(=O)(=O)NC(C)(C)C)cc1[N+](=O)[O-]
inactive: [1] 8.7% | [2] -17.4% | [3] 7.85% | [4] -1.6% | [5] 20.6% | [6] 18.9%

CN(C)c1ccc(/C=C2\CCOC2=O)cc1
inactive: [1] 38.1% | [2] 11.8% | [3] 14.3% | [4] 4.6% | [5] 2.95% | [6] 8.6%

CCCCN(CCCC)CC(O)c1cc(-c2ccc(C(F)(F)F)cc2)nc(-c2ccc(C(F)(F)F)cc2)c1 (centres undefined)
active: [6] 82.3%
inactive: [1] 25% | [2] 2.45% | [3] 2.2% | [4] -24.2% | [5] -33.8%

Nc1nc(Cl)cc(NCC(O)CO)n1 (centres undefined)
inactive: [1] 7.55% | [2] 2.35% | [3] -1.45% | [4] 6.65% | [5] -0.25% | [6] -2.55%

CC(C)CCC[C@@H](C)[C@H]1CC[C@H]2[C@@H]3CC[C@H]4C[C@H](N[C@@H]5CC[C@@]6(C)[C@@H](CC[C@@H]7[C@@H]6CC[C@]6(C)[C@@H]([C@H](C)CCCC(C)C)CC[C@@H]76)C5)CC[C@]4(C)[C@H]3CC[C@]12C
inactive: [1] 55.1% | [2] 19.2% | [3] 46.8% | [4] -2.8% | [5] 15.3% | [6] 36.7%
